Measured values as given in PubChem BioAssay AID1851 (National Center for Advancing Translational Sciences (NCATS), 2009).
Values joined by “and” are separate entries in the source; they are usually repeats but may differ in a detail not shown here. Identical values can stand only once. Out of some 16,000 compounds screened, about 5,700 (36%) were called active. Roughly 24% stayed inconclusive and do not appear here. The list shows a part of the results. Values without a mark were called inactive. Calls come from the whole dose curve; as a rule, active = well fitted curve in the direction sought with a large enough effect; inconclusive = small, poorly fitted or top-dose-only effect, or effect the other way; inactive = no such curve, though single readings can be large or run the other way.

Each compound was assayed against Cytochrome P450 1A2 (Homo sapiens) (UniProt P05177) (assay: Cytochrome panel assay with activity outcomes). Conditions: recombinant CYP, pro-luciferin dealkylation, luminescence, p450-cyp1a2; series mostly up to 57.1 µM.
% is set by controls: 0 for no effect and ±100 for the full control effect.

Chain of Cytochrome P450 1A2 (Homo sapiens) (P05177 whole entry, looked up): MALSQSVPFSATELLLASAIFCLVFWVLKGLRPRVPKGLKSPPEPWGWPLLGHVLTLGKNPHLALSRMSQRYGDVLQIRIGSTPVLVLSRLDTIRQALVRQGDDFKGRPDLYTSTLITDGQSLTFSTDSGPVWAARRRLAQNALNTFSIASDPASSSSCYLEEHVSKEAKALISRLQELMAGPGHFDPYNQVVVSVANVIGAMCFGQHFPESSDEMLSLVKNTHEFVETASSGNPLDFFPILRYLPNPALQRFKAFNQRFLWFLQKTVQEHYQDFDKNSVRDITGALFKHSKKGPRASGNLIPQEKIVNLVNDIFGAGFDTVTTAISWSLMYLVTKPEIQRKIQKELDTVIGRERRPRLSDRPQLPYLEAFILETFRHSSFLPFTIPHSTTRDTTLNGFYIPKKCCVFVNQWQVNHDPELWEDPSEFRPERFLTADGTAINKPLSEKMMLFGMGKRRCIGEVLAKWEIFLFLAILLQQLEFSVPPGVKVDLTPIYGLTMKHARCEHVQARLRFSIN

| Structure (SMILES) | AC50 | activity, negative = inhibition |
| --- | --- | --- |
| N#Cc1ccccc1-c1ccc2ncnc(NCCN3CCOCC3)c2c1 | 10 µM (active) | – |
| CCn1nccc1C(=O)Nc1nc2ccccc2n1CCN1CCCCC1 | inactive | – |
| Cc1ccc(C)c(NC(=O)Cn2nnc(C(=O)Nc3c(C)cccc3C)c2N)c1 | inactive | – |
| Cc1ccccc1C(=N)c1ccccc1Cc1cccc2ccccc12 | – | -17.6% [at 2.29 µM] |
| Cc1ccc(C(=O)NCc2ccc(N3CCN(C(=O)OC(C)(C)C)CC3)cc2)cc1 | inactive | – |
| COc1ccccc1-c1c(C(F)(F)F)oc2cc(OC(=O)c3cccc([N+](=O)[O-])c3C)ccc2c1=O | inactive | – |
| CCC(=O)n1nc(-c2ccc(OC)cc2)nc1N | 2 µM (active) | – |
| CN1CC[C@@]2(CCCN(C(=O)c3cccc(F)c3)C2)C1 | inactive | – |
| Cc1cccc(Oc2ncnc3onc(C)c23)c1C | 17.8 µM (active) | – |
| C/C(CCC(=O)OC[C@@H]1O[C@H](C#Cc2ccccc2)C=C[C@@H]1Oc1ccc(C)cc1)=N/O[C@@H](C)CN1CCCCc2nc(C)c(C)cc21 | – | -3.03% [at 11.4 µM] |
| Cc1nc2cnc(N3CCNCC3)nc2n(-c2ccccc2)c1=O | 10 µM (active) | – |
| CCC(C(=O)N1CCOCC1)n1c(C(=O)OC)cc2occc21 (centres undefined) | inactive | – |
| CC(C)(C)n1nnnc1C(c1cccnc1)N(Cc1ccccc1)Cc1ccco1 (centres undefined) | inactive | – |
| COc1ccc(NC(=O)N2CC3(CCN(S(=O)(=O)c4ccccc4)CC3)C2)cc1 | inactive | – |
| O=c1c(-c2cccs2)nc2cncnc2n1C1CC1 | 2.51 µM (active) | – |
| COCCCNC(=O)Cn1nc(-c2ccccc2OC)ccc1=O | inactive | – |
| CCOc1ccc(CC(C(N)=O)C(N)=O)cc1CN(C)C | inactive | – |
| COc1ccccc1CNc1ccnc(-c2ccoc2)n1 | 1.58 µM (active) | – |
| Cc1cc2nc(C)n(CCCN)c2cc1C | 12.6 µM (active) | – |
| O=C(c1ccncc1)N1CCC2(CC1)CN(c1cccc(-c3ccccc3)c1)C2 | 15.8 µM (active) | – |
| COc1ccc(NC(=O)c2cc(S(=O)(=O)N3CCS(=O)(=O)CC3)ccc2Cl)cc1 | inactive | – |
| Cc1nn(-c2ccc(Cl)cc2)c2sc(C(=O)c3c(N)n(C)c(=O)n(C)c3=O)cc12 | inactive | – |
| OC[C@@H]1O[C@@H](O)[C@H](N=Cc2ccc3c(c2)OCO3)[C@@H](O)[C@@H]1O | – | -24.4% [at 2.29 µM] |
| CSc1nsc(SC)c1C(=O)Nc1ccc(C)cc1 | 7.08 µM (active) | – |

| Structure (SMILES) | AC50 | activity, negative = inhibition |
| --- | --- | --- |
| O=C(c1csnn1)N1CCC2(CCCN(c3ccc(-c4ccccc4)cc3)C2)CC1 | inactive | – |
| CN(C)N1C(N)=C(C#N)C(c2cccnc2)C2=C1CC(C)(C)CC2=O (centres undefined) | inactive | – |
| CCOC(=O)CSC1=C(C#N)C(C)C2=C(CCCC2=O)N1 (centres undefined) | 2.51 µM (active) | – |
| CSc1nc(C)c2c(n1)N(c1ccc(C(F)(F)F)cc1)CC2 | 0.316 µM (active) | – |
| Cc1ccc(C2Nc3ccccc3C(=O)N2Cc2ccco2)cc1 (centres undefined) | 15.8 µM (active) | – |
| O=C1[C@H]2[C@H]3[C@H](O)[C@H](O)C/C(=N/OC[C@@H](O)COCc4ccco4)[C@H]3CC[C@@H]2C(=O)N1Cc1ccc2c(c1)OCO2 | – | 6.71% [at 11.4 µM] |
| O=S(=O)(c1ccccc1)c1cnn2c(C(F)(F)F)cc(-c3ccc(F)cc3)nc12 | 0.794 µM (active) | – |
| COc1ccc(C(=O)n2nc(-c3ccccc3)nc2SC)cc1 | 0.562 µM (active) | – |
| COc1ccc2nc(NC(=O)CSc3nnc(C)s3)sc2c1 | 2.82 µM (active) | – |
| Cc1ccc(S(=O)(=O)ON=C2CCN(S(=O)(=O)c3ccccc3)CC2)cc1 | inactive | – |
| O=C(CNC(=O)c1ccccn1)N/N=C/c1ccccc1 | 4.47 µM (active) | – |
| CN1CCCC[C@@H]1CCN1c2ccccc2Sc2ccc(S(C)=O)cc21 (some centres undefined) | inactive | – |
| COc1ccc(O[C@H]2C=C[C@@H](c3ccccc3)O[C@H]2COC(=O)CC/C(C)=N/O[C@@H]2O[C@H](COC(C)=O)[C@H](OC(C)=O)[C@H](OC(C)=O)[C@H]2OC(C)=O)cc1 | – | 7.86% [at 11.4 µM] |
| O=C(Nc1nccs1)c1sc2cc(Cl)ccc2c1Cl | 0.112 µM (active) | – |
| C/C(CC(=O)Nc1cc(C)ccn1)=N\NC(=O)COc1cccc(C)c1 | 14.1 µM (active) | – |
| COc1ccc(CCN2C(=NC(=O)CCC(=O)O)SC3CS(=O)(=O)CC32)cc1 (centres undefined) | inactive | – |
| C[C@@H](NCc1cc(Br)cc2[nH]c(=O)c(=O)[nH]c12)P(=O)(O)O | inactive | – |
| S=C(S)O[C@@H]1C[C@@H]2C[C@H]1[C@@H]1CCC[C@H]21 | inactive | – |
| CCc1nnc(NC(=O)CSc2ncnc3c2cnn3-c2ccc(OC)cc2)s1 | inactive | – |
| N[C@@H](CO)C(=O)NNCc1ccc(O)c(O)c1O | inactive | – |
| COC(=O)c1ccccc1NC(=O)c1c(Br)cnn1C | 0.891 µM (active) | – |
| COc1ccc2[nH]cc(CCNc3ccnc(-c4c(C)noc4C)n3)c2c1 | 2 µM (active) | – |
| CN(CC(=O)O)Cc1oc(CO)cc(=O)c1O | – | -18.3% [at 11.4 µM] |

| Structure (SMILES) | AC50 | activity, negative = inhibition |
| --- | --- | --- |
| O=C(Cc1ccccc1I)Nc1ccccc1 | 12.6 µM (active) | – |
| CCOC(=O)N1CCC(NC(=O)CS(=O)(=O)Cc2nc(-c3cccc(OC)c3)oc2C)CC1 | inactive | – |
| Cc1ccc2nc(N/N=C\c3cccc(C)n3)cc(C)c2c1 | 0.631 µM (active) | – |
| c1cncc(CNc2ncncc2-c2cccnc2)c1 | 5.01 µM (active) | – |
| CN(CCOc1ccc(C[C@H](Nc2ccccc2C(=O)c2ccccc2)C(=O)O)cc1)c1ccccn1 | inactive | – |
| CC(C)NC[C@H](O)c1cc(O)cc(O)c1 | inactive | – |
| Cn1c(C(=O)NCC2CCCO2)cc2c(=O)n3ccccc3nc21 (centres undefined) | 2.24 µM (active) | – |
| NC(=O)N1c2ccccc2C=Cc2ccccc21 | inactive | – |
| O=C1Nc2ccccc2C1=Nc1ccc(S(=O)(=O)Nc2nccs2)cc1 | – | -18.2% [at 11.4 µM] |
| Cn1c(=O)c2c(ncn2C[C@@H](O)CO)n(C)c1=O | – | -0.11% [at 25.6 µM] |
| Cc1ccccc1-c1nc(NCc2cccnc2)c2ccccc2n1 | 0.501 µM (active) | – |
| COC(=O)C1=C(NC(=O)c2cccc(OC)c2)CCS1 | 3.16 µM (active) | – |
| O=C1C[C@@H](O)[C@@H](O)[C@H]2[C@@H]3C(=O)N(Cc4ccc5c(c4)OCO5)C(=O)[C@@H]3CC[C@H]12 | – | -14.6% [at 11.4 µM] and 4.43% [at 11.4 µM] |
| CN(Cc1ccco1)c1ncnc2ccc(-c3ccccc3C(F)(F)F)cc12 | 5.01 µM (active) | – |
| COc1cc(NC(=O)c2cc3nc(-c4ccccc4)cc(-c4ccccc4)n3n2)cc(OC)c1OC | inactive | – |
| CS(=O)(=O)c1ccccc1-c1nc(-c2cc(C(F)(F)F)cc(C(F)(F)F)c2)no1 | inactive | – |
| CC(=O)n1nc(-c2ccco2)nc1N | 10 µM (active) | – |
| Cc1ccc(C)n1N1C(=O)/C(=C\c2ccc(Cl)cc2)SC1=S | 1.58 µM (active) | – |
| CCN=C1NN=C(c2ccc(C)cc2)CS1 | 20 µM (active) | – |
| COc1ccc(OC[C@@H](CO)OC)cc1 | – | -13.3% [at 11.4 µM] |
| c1ccc2c[n+](Cc3ccnc4ccccc34)ccc2c1 | – | -21.8% [at 2.29 µM] |
| Cc1cc(NC(=S)NC(=O)CC(C)C)ccc1Br | 5.62 µM (active) | – |
| CCOc1ccc(-c2c[n+](=O)c3c(n2[O-])CCCC3)c(OCC)c1 | inactive | – |
| COc1ccc(C(Cl)=C(c2ccc(OC)cc2)c2ccc(OC)cc2)cc1 | inactive | – |

| Structure (SMILES) | AC50 | activity, negative = inhibition |
| --- | --- | --- |
| C1=C(CN2CCOCC2)COc2c1cccc2OC[C@@H]1CNCCO1 | 12.6 µM (active) | – |
| CC(C)COC[C@H](CN(Cc1ccccc1)c1ccccc1)N1CCCC1 | inactive | – |
| CS(=O)(=O)Nc1cccc(-c2cncnc2Nc2ccccc2)c1 | 5.01 µM (active) | – |
| Cc1ccc(S(=O)(=O)N[C@H]2COC(=O)C/C=C\[C@@H](C)[C@H](NS(=O)(=O)c3ccc(C)cc3)COC(=O)C/C=C\[C@H]2C)cc1 | – | -0.94% [at 11.4 µM] |
| O=S(=O)(c1cccc(-c2nnc(-c3ccc(Br)cc3)o2)c1)N1CCCCCC1 | 14.1 µM (active) | – |
| COc1ccc(NC(=O)c2ccc3c(=O)n(Cc4ccco4)c(=S)[nH]c3c2)c(OC)c1 | 0.794 µM (active) | – |
| CCOC(=O)N1CCN(c2nc(-c3cccs3)cc(C(F)(F)F)n2)CC1 | 2.82 µM (active) | – |
| COC(=O)[C@H](CCSC)NC(=O)NCc1ccccc1F | inactive | – |
| CC(=O)N=c1sc(S(N)(=O)=O)nn1C | inactive | – |
| c1cncc(CNc2cc(-c3ccoc3)ncn2)c1 | 3.16 µM (active) | – |
| O=C(NCCCN1CCc2ccccc2C1)C1CCN(S(=O)(=O)N2CCCC2)CC1 | inactive | – |
| Cc1ccc(S(=O)(=O)c2cc(N3CCOCC3)nc(-c3ccccc3)n2)cc1 | 4.47 µM (active) | – |
| CCOC(=O)C1=C(c2ccccc2)N=c2s/c(=C\c3ccc(O)cc3)c(=O)n2C1c1cccs1 (centres undefined) | inactive | – |
| CCCN1CCN(CCCNC(=O)Cn2nc(-c3ccc(C)cc3)ccc2=O)CC1 | inactive | – |
| C[C@@](O)(CNS(=O)(=O)c1ccccc1)c1ccccc1 | – | -17.4% [at 11.4 µM] |
| CC1(C)O[C@@H]2C[C@H]3[C@H]4C[C@H](F)C5=CC(=O)CC[C@]5(C)[C@@H]4[C@H](O)C[C@]3(C)[C@]2(C(=O)CO)O1 | – | -7.21% [at 25.6 µM] |
| CCOC(=O)CSc1nc2ccccc2c(=O)n1CC1CCC(C(=O)NCc2ccco2)CC1 (centres undefined) | inactive | – |
| O=C(Cc1ccccc1[N+](=O)[O-])NCc1ccccc1Cl | inactive | – |
| Cc1ccc(NC(=O)/C(=C\c2ccc([N+](=O)[O-])cc2)NC(=O)c2ccccc2)cc1 | inactive | – |
| CN1c2ccccc2C(O)=C(C(=O)Nc2ccccc2)S1(=O)=O | inactive | – |
| Cc1cccc(CNc2ccnc(-c3ccccc3CN(C)C)n2)c1 | 3.16 µM (active) | – |
| c1cncc(-c2nccc(NCc3cccs3)n2)c1 | 0.2 µM (active) | – |
